Laboratory results published in ChEMBL document CHEMBL1961873, “Compounds: GSK PKIS; Assays: Nanosyn kinase panel” (2012).

Columns and labels:
[1] = molecular target: Mitogen-activated protein kinase 3 (Homo sapiens) (UniProt P27361); settings: at 1 µM;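 further: values are mean percent inhibition of MAPK3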
[2] = molecular target: SRSF protein kinase 3 (Homo sapiens) (UniProt Q9UPE1); settings: at 0.1 µM
[3] = molecular target: SRSF protein kinase 3 (Homo sapiens) (UniProt Q9UPE1); settings: at 1 µM
[4] = molecular target: Mitogen-activated protein kinase 14 (Homo sapiens) (UniProt Q16539); settings: at 0.1 µM
Mitogen-activated protein kinase 14 (Homo sapiens), sequence (Q16539 whole entry): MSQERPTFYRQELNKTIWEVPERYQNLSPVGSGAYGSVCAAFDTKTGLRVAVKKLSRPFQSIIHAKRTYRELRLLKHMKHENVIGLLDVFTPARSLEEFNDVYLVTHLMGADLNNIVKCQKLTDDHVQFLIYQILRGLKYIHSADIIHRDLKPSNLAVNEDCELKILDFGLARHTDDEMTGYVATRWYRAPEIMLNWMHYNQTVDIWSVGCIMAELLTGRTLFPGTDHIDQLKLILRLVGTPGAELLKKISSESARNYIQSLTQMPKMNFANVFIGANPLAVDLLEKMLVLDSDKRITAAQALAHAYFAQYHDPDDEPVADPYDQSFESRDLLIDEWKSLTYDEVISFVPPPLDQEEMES

[5] = molecular target: Mitogen-activated protein kinase 14 (Homo sapiens) (UniProt Q16539); settings: at 1 µM
[6] = molecular target: Mitogen-activated protein kinase 11 (Homo sapiens) (UniProt Q15759); settings: at 0.1 µM
Mitogen-activated protein kinase 11 (Homo sapiens), sequence (Q15759 whole entry): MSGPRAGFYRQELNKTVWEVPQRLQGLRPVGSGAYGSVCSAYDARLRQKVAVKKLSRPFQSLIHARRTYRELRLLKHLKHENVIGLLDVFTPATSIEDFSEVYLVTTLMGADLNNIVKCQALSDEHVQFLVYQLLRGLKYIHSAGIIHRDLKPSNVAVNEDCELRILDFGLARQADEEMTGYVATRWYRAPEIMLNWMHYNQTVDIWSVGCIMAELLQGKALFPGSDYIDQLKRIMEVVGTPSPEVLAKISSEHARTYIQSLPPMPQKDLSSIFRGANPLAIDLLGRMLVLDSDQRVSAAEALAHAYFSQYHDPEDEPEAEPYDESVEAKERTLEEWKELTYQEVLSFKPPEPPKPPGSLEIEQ

[7] = molecular target: Mitogen-activated protein kinase 11 (Homo sapiens) (UniProt Q15759); settings: at 1 µM
[8] = molecular target: T1, Mitogen-activated protein kinase 13 (Homo sapiens) (UniProt O15264); settings: at 0.1 µM
T1 sequence (whole entry): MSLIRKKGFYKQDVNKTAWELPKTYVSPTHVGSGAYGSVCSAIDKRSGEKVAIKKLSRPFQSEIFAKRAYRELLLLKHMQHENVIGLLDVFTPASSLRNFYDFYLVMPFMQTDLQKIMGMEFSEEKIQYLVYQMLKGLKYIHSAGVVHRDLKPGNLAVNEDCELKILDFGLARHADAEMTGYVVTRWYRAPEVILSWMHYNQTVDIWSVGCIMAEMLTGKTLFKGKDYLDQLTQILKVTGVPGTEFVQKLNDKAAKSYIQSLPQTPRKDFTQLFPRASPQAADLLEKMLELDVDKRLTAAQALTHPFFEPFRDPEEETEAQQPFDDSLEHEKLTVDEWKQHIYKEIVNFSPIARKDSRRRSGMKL

[9] = molecular target: T1, Mitogen-activated protein kinase 13 (Homo sapiens); settings: at 1 µM
[10] = molecular target: T2, Mitogen-activated protein kinase 12 (Homo sapiens) (UniProt P53778); settings: at 0.1 µM
T2 sequence (whole entry): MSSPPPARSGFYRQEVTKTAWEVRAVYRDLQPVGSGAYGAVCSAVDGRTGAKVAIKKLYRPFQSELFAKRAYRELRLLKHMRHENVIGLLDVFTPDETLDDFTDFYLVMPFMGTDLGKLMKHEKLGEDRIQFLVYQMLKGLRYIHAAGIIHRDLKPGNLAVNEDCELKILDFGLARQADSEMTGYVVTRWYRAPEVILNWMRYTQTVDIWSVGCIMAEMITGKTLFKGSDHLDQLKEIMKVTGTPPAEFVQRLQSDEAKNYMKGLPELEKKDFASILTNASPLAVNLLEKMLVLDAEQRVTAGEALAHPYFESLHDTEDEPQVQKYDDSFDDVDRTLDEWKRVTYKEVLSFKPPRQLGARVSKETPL

[11] = molecular target: T2, Mitogen-activated protein kinase 12 (Homo sapiens); settings: at 1 µM
[12] = molecular target: SRSF protein kinase 1 (Homo sapiens) (UniProt Q96SB4); settings: at 0.1 µM
SRSF protein kinase 1 (Homo sapiens), sequence (Q96SB4 whole entry, canonical isoform): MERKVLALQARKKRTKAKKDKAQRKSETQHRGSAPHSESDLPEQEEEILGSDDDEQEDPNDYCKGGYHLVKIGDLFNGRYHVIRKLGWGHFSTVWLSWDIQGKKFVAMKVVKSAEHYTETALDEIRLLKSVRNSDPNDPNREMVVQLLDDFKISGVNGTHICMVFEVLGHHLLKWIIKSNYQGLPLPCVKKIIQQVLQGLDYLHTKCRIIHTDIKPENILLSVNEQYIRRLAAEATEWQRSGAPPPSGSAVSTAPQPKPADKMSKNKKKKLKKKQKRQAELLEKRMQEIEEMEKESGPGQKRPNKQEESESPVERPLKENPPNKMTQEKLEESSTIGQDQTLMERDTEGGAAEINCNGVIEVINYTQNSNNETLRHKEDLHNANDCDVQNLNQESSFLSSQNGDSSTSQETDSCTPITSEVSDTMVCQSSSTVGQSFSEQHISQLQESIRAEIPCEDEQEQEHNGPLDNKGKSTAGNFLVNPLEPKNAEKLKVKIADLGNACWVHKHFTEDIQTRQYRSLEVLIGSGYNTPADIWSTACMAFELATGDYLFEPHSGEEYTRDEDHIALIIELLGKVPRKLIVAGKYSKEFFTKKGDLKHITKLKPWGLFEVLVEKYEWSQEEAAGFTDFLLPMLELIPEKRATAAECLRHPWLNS

[13] = molecular target: SRSF protein kinase 1 (Homo sapiens) (UniProt Q96SB4); settings: at 1 µM
[14] = molecular target: Phosphatidylinositol 4,5-bisphosphate 3-kinase catalytic subunit alpha isoform (Homo sapiens) (UniProt P42336); settings: at 0.1 µM
Phosphatidylinositol 4,5-bisphosphate 3-kinase catalytic subunit alpha isoform (Homo sapiens), sequence (P42336 whole entry, canonical isoform): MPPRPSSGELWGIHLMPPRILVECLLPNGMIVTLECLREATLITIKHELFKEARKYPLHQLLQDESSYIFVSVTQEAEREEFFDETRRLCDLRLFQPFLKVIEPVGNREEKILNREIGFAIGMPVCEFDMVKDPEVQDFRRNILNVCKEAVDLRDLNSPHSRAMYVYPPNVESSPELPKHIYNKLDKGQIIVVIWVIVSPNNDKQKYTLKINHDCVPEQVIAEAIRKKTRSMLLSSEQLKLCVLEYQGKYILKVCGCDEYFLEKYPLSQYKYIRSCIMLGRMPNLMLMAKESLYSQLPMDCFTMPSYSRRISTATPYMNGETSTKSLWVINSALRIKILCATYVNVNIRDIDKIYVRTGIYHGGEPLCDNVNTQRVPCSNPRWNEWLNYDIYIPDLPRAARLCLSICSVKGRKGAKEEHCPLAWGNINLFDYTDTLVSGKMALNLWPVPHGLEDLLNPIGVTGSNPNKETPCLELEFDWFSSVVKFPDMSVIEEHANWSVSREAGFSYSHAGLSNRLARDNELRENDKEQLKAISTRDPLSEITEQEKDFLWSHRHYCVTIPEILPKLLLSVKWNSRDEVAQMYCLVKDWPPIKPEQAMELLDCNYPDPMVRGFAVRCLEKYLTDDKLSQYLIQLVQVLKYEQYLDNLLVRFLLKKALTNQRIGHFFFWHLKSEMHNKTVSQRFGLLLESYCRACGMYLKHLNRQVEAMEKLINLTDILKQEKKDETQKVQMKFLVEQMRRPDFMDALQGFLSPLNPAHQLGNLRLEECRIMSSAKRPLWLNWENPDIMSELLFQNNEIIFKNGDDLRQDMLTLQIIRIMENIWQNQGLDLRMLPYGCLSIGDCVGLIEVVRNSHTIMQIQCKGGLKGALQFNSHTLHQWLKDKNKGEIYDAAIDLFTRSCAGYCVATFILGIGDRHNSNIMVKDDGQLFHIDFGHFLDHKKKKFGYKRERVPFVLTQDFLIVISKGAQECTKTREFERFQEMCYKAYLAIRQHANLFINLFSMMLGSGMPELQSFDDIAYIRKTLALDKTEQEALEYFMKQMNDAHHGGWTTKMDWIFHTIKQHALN

[15] = molecular target: Phosphatidylinositol 4,5-bisphosphate 3-kinase catalytic subunit alpha isoform (Homo sapiens) (UniProt P42336); settings: at 1 µM
[16] = molecular target: T3, Phosphatidylinositol 4,5-bisphosphate 3-kinase catalytic subunit delta isoform (Homo sapiens) (UniProt O00329); settings: at 0.1 µM
T3 sequence (whole entry): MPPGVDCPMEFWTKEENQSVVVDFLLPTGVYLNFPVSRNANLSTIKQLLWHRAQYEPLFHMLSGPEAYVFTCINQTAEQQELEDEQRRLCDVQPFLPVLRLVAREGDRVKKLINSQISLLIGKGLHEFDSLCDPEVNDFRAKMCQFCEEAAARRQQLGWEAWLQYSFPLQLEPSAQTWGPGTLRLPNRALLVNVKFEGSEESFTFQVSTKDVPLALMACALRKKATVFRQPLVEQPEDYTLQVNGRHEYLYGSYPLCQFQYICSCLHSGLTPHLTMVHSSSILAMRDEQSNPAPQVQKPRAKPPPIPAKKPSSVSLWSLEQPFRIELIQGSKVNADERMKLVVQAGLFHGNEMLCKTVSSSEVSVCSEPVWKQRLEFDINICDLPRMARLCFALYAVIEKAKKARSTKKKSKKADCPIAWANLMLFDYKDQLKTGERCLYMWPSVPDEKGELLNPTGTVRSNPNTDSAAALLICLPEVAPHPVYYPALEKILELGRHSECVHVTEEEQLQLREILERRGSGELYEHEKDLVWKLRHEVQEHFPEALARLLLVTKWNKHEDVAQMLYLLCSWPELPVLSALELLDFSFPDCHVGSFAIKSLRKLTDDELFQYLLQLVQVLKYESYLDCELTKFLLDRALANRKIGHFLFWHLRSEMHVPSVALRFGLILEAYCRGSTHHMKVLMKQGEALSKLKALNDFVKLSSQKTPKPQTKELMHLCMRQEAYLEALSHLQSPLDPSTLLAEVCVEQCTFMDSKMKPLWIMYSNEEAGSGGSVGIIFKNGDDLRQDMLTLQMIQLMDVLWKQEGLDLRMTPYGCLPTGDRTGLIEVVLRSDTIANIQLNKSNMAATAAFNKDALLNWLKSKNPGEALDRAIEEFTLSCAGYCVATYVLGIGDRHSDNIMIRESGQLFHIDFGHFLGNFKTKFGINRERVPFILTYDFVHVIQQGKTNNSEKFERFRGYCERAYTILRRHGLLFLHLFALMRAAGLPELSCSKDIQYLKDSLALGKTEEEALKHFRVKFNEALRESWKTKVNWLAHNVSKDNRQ

[17] = molecular target: T3, Phosphatidylinositol 4,5-bisphosphate 3-kinase catalytic subunit delta isoform (Homo sapiens); settings: at 1 µM
[18] = molecular target: Phosphatidylinositol 4-kinase beta (Homo sapiens) (UniProt Q9UBF8); settings: at 1 µM
Phosphatidylinositol 4-kinase beta (Homo sapiens), sequence (Q9UBF8 2-816 limits assumed): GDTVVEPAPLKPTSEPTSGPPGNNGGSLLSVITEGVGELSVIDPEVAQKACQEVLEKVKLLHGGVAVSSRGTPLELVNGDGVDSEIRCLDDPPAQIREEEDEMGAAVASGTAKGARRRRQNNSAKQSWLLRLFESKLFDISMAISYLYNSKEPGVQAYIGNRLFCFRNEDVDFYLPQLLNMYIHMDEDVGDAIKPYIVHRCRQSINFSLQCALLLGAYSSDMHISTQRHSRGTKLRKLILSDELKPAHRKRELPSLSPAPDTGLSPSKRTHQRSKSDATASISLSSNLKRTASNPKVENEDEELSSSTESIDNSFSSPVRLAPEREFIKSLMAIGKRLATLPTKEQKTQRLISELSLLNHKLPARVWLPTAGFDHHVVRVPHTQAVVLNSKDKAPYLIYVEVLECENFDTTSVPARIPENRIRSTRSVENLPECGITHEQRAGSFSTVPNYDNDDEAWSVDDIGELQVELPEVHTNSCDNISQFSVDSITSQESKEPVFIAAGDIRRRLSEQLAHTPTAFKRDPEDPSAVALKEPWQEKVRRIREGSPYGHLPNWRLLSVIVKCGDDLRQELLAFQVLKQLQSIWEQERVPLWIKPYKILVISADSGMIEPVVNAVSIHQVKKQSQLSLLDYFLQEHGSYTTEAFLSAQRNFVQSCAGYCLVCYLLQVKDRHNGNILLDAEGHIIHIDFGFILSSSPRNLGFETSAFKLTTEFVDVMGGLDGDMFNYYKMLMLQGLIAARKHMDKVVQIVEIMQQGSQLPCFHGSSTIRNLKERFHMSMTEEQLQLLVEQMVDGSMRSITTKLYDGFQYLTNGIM

[19] = molecular target: Sphingosine kinase 1 (Homo sapiens) (UniProt Q9NYA1); settings: at 0.1 µM;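 further: mean percent inhibition of SPHK1 activity, measured within the GSK PKIS screening panel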
Sphingosine kinase 1 (Homo sapiens), sequence (Q9NYA1 whole entry): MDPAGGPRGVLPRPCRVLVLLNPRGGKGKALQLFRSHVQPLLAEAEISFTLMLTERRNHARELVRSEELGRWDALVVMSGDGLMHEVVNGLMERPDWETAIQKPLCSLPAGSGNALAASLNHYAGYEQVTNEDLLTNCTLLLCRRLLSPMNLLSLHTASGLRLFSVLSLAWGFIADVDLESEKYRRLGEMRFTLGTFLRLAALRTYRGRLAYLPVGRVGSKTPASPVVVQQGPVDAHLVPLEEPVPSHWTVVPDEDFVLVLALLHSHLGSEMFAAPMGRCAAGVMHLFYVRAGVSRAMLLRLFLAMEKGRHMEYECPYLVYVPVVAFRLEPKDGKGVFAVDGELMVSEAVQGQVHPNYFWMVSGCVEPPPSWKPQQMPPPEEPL

[20] = molecular target: Phosphatidylinositol 4-kinase beta (Homo sapiens) (UniProt Q9UBF8); settings: at 0.1 µM

Mitogen-activated protein kinase 3 (Homo sapiens), sequence (P27361 whole entry): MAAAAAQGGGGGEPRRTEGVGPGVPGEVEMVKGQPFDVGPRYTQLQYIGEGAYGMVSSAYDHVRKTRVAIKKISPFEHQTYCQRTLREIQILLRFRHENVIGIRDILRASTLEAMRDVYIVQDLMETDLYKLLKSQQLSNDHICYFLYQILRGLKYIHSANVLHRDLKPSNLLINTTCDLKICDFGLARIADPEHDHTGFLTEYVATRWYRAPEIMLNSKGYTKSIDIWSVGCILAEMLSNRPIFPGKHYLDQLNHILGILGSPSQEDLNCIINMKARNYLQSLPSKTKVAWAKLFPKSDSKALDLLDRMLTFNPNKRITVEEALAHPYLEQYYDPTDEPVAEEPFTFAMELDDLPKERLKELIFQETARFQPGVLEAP
SRSF protein kinase 3 (Homo sapiens), sequence (Q9UPE1 whole entry): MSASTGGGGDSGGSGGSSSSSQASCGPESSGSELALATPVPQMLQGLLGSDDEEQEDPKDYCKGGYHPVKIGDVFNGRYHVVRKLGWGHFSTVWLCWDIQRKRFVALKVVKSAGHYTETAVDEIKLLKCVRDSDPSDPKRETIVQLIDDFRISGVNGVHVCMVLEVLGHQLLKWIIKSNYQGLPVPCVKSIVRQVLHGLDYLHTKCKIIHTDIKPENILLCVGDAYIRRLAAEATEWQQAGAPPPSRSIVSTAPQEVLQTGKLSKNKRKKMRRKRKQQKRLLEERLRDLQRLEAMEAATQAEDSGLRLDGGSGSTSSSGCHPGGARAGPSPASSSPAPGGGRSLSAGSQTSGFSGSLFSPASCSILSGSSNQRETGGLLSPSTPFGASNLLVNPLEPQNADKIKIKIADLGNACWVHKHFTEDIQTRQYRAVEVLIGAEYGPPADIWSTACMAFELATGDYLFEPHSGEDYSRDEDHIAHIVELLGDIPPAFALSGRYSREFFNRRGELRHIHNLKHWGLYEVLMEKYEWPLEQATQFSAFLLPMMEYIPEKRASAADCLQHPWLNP

| SMILES | inhibition [1] [%] | inhibition [2] [%] | inhibition [3] [%] | inhibition [4] [%] | inhibition [5] [%] | inhibition [6] [%] | inhibition [7] [%] | inhibition [8] [%] | inhibition [9] [%] | inhibition [10] [%] | inhibition [11] [%] | inhibition [12] [%] | inhibition [13] [%] | inhibition [14] [%] | inhibition [15] [%] | inhibition [16] [%] | inhibition [17] [%] | inhibition [18] [%] | inhibition [19] [%] | inhibition [20] [%] |
| --- | --- | --- | --- | --- | --- | --- | --- | --- | --- | --- | --- | --- | --- | --- | --- | --- | --- | --- | --- | --- |
| NS(=O)(=O)c1ccc(N/N=C2\C(=O)Nc3ccc(C(=O)NCCCn4ccnc4)cc32)cc1 | 15.9 | -1.4 | 0.48 | 1.52 | 7.84 | 5.07 | 9.47 | 1.23 | 6.17 | 2.29 | 2.75 | -0.49 | 2.62 | 3.67 | 4.54 | 0.52 | 2.39 | -5.49 | 14.8 |  |
| O=C1Nc2ccc(I)cc2C1=Cc1cc(Br)c(O)c(Br)c1 | 96.8 | 3.61 | 0.2 | 5.09 | 8.57 | 1.97 | 4.59 |  | 4.77 | 3.23 | 6.31 | -3.87 | -2.51 | 6.08 | 23.5 |  |  | 32.6 | -1.83 | -3.41 |
| CN(c1ccc(NC(=O)Nc2c(Cl)cccc2Cl)cc1)c1ccnc(Nc2cccc(CS(C)(=O)=O)c2)n1 | 4.66 | 0.97 | 2.4 | 2.39 | 3.34 | 1.5 | 4.6 | 1.53 | 1.46 | -0.44 | -0.86 | -0.25 | 2.16 | 0.53 | -1.22 | 0.12 | -1.62 | 3.73 | -0.6 | 3.66 |
| COc1cc(N2CCN(C(C)C)CC2)ccc1Nc1nc(Nc2ccc(F)cc2C(=O)NC[C@@H](O)CO)c2cc[nH]c2n1 | 5.1 | -4.86 | 2.68 | 2.09 | 9.88 | 4.89 | 6.16 | -0.21 | 4.89 | -2.16 | 2.97 | -0.39 | 3.84 | 4.55 | 2.69 | 1.37 | 3.4 | -1.08 | 1.31 | -3.83 |
| Nc1nccc(-c2c(-c3ccc(F)cc3)ncn2C2CCC(O)CC2)n1 (stereo unspecified) | 0 | 1.14 | 0.84 | 70.8 | 92.5 | 14.9 | 62.2 | 0.18 | -2.89 | -3.41 | -0.94 | 1.95 | 4.67 | 16.6 | 3.18 | 3.72 | 7.23 | -0.81 | 0.34 | -6.38 |
| Cc1ccc(C(=O)NC(C)C)cc1-c1ccc(C(=O)NCC2CC2)cc1 | -0.93 | 1.71 | -0.59 |  |  | 4.42 | 37 | -4.48 | -4.39 | -2.72 | -1.93 | 1.33 | 30.8 | -2.38 | -1.61 | -1.08 | -1.45 | -3.13 | -0.6 | -3.91 |
| NC(=O)Cc1ccccc1Oc1nccc(-c2c(-c3ccc(F)cc3)ncn2C2CCNCC2)n1 | 2.24 | -0.6 | 0.09 |  |  |  |  |  |  |  |  | -2.64 | -4.17 | 1.29 | 3.49 | 2.67 | 2.58 | 3.25 | -2.17 | -0.45 |
| Fc1ccc(-c2ncn(C3CCNCC3)c2-c2ccnc(Oc3ccc(F)c(F)c3)n2)cc1 | 6.51 | -3.83 | -1.43 |  |  |  |  |  |  |  |  | -3.26 | -1.49 | 3.43 | 3.41 | 1.7 | 3.53 | 1.86 | 1.28 | -1.47 |
| CCc1nccc2c1nc(-c1nonc1N)n2CC | 1.77 | -1.38 | -1.65 | 3.67 |  | 2.18 | 1.56 | -1.2 | 1.58 | -1.3 | 3.91 | -2.2 | -4.41 | -0.95 | 1.38 | 1.47 | 4.23 | 1.82 | 0 | -3.69 |
| c1ccc(-c2n[nH]cc2-c2ccnc(-c3ccc(OCCN4CCOCC4)cc3)c2)nc1 | -2.62 | 2.38 | 0.78 | 3.12 | 28.9 | -0.65 | 5.15 | 5.65 | -0.43 | 3.09 | 0.29 | 2.99 | -0.67 | 0.37 | 0.17 | 2.7 | 3.02 | -1.19 | -5.06 | -0.93 |
| COc1ccc2cc(-c3c(-c4ccncc4)nc(-c4ccc(S(C)(=O)=O)cc4C)n3C)ccc2c1 | 2.57 | -1.96 | -4.7 | 14.2 | 17.3 | 2.54 | 11 | 2.15 | 5.04 | 3.44 | 3.33 | -2.04 | -2.87 | 3.62 | 3.55 | 1.31 | 1.59 | 0.34 | 2.55 |  |
